The supplement of paper PMC10849652
Targets with a hit are over-represented here; the source holds about 7,900 in all. About 0.6% of all pairs of compound and target were hits. Unmarked numbers belong to inactive results.

Experiments:
Assay in all cases: log2 fold change, soluble protein after heating vs DMSO (PISA); higher = thermal stabilisation; K562 cells, 10 uM, 30 min; active = over 0.2 and 3.5 SD of the protein, either way, in both replicates (recomputed)
[1] = compound: CC1=C(C=C(C=C1)NC(=O)C2=CC(=CC=C2)C(C)(C)C#N)NC3=CC4=C(C=C3)N=CN(C4=O)C
Procedure, shortened: (§1)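 Values are thermal stability changes relative to control samples and are taken from duplicates. They are stated as log2 fold changes. Before quantification by TMTpro 16plex LC-MS/MS with equalised channel sums, K562 cells at 2×10^6 cells/mL were treated with 10 μM compound for 30 min, heated in aliquots for 3 min across 48°C-58°C, pooled, extracted in PBS with 0.5% NP-40 at 4°C, and centrifuged at 21,000xg for 90 min to give the soluble supernatant.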

[2] = compound: CC1=C(C=C(C=C1)NC(=O)C2=CC(=CC=C2)N(C)C)NC(=O)C3=CC=C(C=C3)O
Procedure, shortened: as §1

[3] = compound: CC1=CC=C(C=C1)SC2=C3C=C(SC3=CN=C2)C(=O)N
Procedure, shortened: as §1

[4] = compound: CC1=NC(=CC=C1)C2=C(N=C(N2)C(C)(C)C)C3=CC4=NC=CN=C4C=C3
Procedure, shortened: as §1

[5] = compound: CCCCN(Cc1ccc(C(=O)NO)cc1)C(=O)Nc1ccccc1 [Nexturastat A]
Procedure, shortened: as §1

[6] = compound: CCCS(=O)(=O)Nc1ccc(F)c(C(=O)c2c[nH]c3ncc(-c4ccc(Cl)cc4)cc23)c1F [vemurafenib]
Procedure, shortened: as §1

[7] = compound: CCCS(=O)(=O)Nc1ccc(F)c(C(=O)c2c[nH]c3ncc(Cl)cc23)c1F
Procedure, shortened: as §1

[8] = compound: CCCc1cc(C)[nH]c(=O)c1CNC(=O)c1cc(-c2ccnc(N3CCN(C)CC3)c2)cc2c1cnn2C(C)C
Procedure, shortened: as §1

[9] = compound: CCN(CC)Cc1ccc2cc(COC(=O)Nc3ccc(C(=O)NO)cc3)ccc2c1 [givinostat]
Procedure, shortened: as §1

[10] = compound: CCN(CCCOc1ccc2c(Nc3cc(CC(=O)Nc4cccc(F)c4)[nH]n3)ncnc2c1)CCOP(=O)(O)O [barasertib]
Procedure, shortened: as §1

[11] = compound: CC[C@@H]1C(=O)N(C)c2cnc(Nc3ccc(C(=O)NC4CCN(C)CC4)cc3OC)nc2N1C1CCCC1
Procedure, shortened: as §1

[12] = compound: CC[C@@H]1C(=O)N(C)c2cnc(Nc3ccc(C(=O)N[C@H]4CC[C@H](N5CCN(CC6CC6)CC5)CC4)cc3OC)nc2N1C(C)C [volasertib]
Procedure, shortened: as §1

[13] = compound: CC[C@H](C)N1C=C(C2=C(C=C(C=C21)C3=CN=C(C=C3)N4CCNCC4)C(=O)NCC5=C(C=C(NC5=O)C)C)C
Procedure, shortened: as §1

[14] = compound: CC[C@H](C)[C@@H](C(=O)N[C@@H]([C@@H](C)O)C(=O)N[C@@H](CC(C)C)C(=O)[C@]1(CO1)C)NC(=O)[C@H]([C@@H](C)CC)N(C)C(=O)C [epoxomicin]
Procedure, shortened: as §1

[15] = compound: CCn1c(C(=O)N(C2CC2)C2CC2)cc2c3c(ncn3C)c(Nc3cc(C)n(C)n3)nc21
Procedure, shortened: as §1

[16] = compound: CCn1cc(-c2ccnc3[nH]c(-c4cccc(CN(C)C)c4)cc23)c(-c2ccc(NC(=O)N(C)C)cc2)n1
Procedure, shortened: as §1

[17] = compound: CN(C)CC(=O)Nc1ccc2[nH]c(=O)c3ccccc3c2c1
Procedure, shortened: as §1

[18] = compound: CN(CCOC1=CC=C(C=C1)C[C@H]2C(=O)NC(=O)S2)C3=CC=CC=N3 (racemic) [rosiglitazone]
Procedure, shortened: as §1

[19] = compound: CN1C2=C(C3=C1C(=O)N(N=C3)CC4=CC(=CC=C4)N)SC(=C2)S(=O)C
Procedure, shortened: as §1

[20] = compound: CN1CCC(CNc2ccc3ncc(-c4cccc(OC(F)(F)F)c4)n3n2)CC1
Procedure, shortened: as §1

UniProt Q9H1E3, sequence (Q9H1E3 whole entry, looked up): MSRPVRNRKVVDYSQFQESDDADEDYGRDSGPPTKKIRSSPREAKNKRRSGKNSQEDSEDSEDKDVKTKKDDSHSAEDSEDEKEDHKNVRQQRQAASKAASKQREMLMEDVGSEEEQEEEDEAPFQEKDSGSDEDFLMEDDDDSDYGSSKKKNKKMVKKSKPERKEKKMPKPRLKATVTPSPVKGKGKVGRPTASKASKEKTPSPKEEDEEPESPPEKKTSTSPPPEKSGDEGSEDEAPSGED
UniProt Q8WV92, sequence (Q8WV92 whole entry, looked up): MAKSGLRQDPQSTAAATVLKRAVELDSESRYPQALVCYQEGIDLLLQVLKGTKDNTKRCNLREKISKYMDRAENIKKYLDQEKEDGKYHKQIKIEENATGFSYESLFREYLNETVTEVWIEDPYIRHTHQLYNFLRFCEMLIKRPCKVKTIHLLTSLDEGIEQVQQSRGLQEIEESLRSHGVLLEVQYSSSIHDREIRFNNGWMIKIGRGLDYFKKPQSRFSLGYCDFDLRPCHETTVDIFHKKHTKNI
UniProt Q13469, sequence (Q13469 whole entry, looked up): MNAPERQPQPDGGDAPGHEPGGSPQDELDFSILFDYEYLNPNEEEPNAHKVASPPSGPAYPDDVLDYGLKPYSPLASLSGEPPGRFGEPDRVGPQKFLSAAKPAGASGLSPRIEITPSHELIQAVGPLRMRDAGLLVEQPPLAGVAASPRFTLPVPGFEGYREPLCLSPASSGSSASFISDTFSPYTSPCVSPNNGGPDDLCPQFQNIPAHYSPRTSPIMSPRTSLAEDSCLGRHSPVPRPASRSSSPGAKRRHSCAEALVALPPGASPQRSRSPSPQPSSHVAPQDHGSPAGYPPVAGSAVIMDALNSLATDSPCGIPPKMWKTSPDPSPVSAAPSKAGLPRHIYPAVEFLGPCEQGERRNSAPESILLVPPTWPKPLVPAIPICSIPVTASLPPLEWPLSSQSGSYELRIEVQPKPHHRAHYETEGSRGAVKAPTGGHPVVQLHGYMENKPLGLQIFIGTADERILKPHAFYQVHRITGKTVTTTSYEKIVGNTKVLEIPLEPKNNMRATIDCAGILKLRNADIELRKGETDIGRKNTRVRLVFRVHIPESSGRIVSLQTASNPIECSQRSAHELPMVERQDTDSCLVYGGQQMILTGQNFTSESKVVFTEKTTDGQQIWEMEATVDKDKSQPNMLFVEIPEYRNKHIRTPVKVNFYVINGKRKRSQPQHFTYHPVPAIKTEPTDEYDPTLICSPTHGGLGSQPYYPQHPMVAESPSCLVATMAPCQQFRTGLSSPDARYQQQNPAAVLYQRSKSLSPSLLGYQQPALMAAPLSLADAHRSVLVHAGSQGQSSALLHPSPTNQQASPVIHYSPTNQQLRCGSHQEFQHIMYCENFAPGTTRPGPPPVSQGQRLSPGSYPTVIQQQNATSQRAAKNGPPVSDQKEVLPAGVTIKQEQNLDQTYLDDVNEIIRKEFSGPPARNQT
UniProt P49321, sequence (P49321 whole entry, looked up): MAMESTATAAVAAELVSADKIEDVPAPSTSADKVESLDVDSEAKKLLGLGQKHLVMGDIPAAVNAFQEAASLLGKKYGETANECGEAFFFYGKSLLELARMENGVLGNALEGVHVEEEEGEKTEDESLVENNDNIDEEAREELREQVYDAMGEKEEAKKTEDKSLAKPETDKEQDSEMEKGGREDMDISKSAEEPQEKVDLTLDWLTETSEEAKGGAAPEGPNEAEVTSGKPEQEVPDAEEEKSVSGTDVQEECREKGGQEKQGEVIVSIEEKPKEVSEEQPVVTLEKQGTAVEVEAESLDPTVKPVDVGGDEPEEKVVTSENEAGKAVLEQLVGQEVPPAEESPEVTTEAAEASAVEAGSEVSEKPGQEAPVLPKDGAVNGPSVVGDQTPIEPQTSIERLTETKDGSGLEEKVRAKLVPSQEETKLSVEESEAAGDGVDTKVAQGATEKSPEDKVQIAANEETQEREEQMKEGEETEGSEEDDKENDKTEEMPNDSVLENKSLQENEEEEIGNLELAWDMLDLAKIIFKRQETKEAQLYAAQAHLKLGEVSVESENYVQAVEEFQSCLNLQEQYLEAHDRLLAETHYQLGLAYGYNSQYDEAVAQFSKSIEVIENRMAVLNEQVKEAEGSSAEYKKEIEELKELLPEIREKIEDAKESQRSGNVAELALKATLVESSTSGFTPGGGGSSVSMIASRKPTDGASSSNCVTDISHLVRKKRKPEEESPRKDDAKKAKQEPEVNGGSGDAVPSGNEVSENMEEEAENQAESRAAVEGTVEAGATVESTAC
UniProt Q8NCE2, sequence (Q8NCE2 whole entry, looked up): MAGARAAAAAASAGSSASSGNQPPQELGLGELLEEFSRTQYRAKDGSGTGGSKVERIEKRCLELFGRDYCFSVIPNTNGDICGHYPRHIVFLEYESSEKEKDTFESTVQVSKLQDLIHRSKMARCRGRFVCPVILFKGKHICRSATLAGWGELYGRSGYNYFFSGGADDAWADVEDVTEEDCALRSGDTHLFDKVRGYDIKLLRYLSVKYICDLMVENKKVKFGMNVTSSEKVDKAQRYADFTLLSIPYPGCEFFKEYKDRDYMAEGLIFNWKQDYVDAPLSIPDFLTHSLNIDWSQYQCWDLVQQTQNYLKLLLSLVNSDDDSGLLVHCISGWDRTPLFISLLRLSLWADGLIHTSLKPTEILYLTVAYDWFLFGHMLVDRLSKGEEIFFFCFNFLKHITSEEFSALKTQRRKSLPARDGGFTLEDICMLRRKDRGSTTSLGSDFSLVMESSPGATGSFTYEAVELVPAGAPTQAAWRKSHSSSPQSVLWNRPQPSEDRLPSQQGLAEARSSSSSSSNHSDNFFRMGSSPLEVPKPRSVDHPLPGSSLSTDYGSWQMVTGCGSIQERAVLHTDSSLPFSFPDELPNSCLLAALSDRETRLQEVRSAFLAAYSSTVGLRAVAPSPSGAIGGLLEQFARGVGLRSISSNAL
UniProt O14524, sequence (O14524 whole entry, looked up): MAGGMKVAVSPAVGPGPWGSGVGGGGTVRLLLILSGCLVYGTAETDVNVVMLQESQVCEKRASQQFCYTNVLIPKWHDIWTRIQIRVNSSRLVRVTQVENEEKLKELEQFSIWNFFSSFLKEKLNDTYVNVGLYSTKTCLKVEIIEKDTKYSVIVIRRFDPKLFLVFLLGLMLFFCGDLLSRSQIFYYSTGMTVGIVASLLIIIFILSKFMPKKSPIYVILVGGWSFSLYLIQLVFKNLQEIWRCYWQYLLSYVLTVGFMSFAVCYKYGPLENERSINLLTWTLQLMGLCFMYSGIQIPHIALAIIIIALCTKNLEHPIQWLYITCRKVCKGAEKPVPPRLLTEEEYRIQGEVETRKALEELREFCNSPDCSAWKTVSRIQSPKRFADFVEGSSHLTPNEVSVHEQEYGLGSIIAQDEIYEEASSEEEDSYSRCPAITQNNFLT

| Target | log2 fold change [1] | log2 fold change [2] | log2 fold change [3] | log2 fold change [4] | log2 fold change [5] | log2 fold change [6] | log2 fold change [7] | log2 fold change [8] | log2 fold change [9] | log2 fold change [10] | log2 fold change [11] | log2 fold change [12] | log2 fold change [13] | log2 fold change [14] | log2 fold change [15] | log2 fold change [16] | log2 fold change [17] | log2 fold change [18] | log2 fold change [19] | log2 fold change [20] |
| --- | --- | --- | --- | --- | --- | --- | --- | --- | --- | --- | --- | --- | --- | --- | --- | --- | --- | --- | --- | --- |
| NEMP1 (UniProt O14524) | -0.051 | 0.037 | 0.031 | -0.022 | -0.057 | -0.084 | -0.041 | -0.001 | -0.061 | -0.034 | 0.007 | -0.128 | -0.023 | 0.015 | 0.08 | 0.018 | -0.003 | 0.048 | 0.01 | -0.106 |
| NASP (UniProt P49321) | 0.012 | -0.033 | 0 | 0.009 | -0.058 | 0.037 | 0.038 | -0.006 | 0.001 | 0.027 | -0.118 | -0.277 (active) | 0.049 | 0.046 | 0.035 | -0.03 | 0.004 | 0.029 | -0.061 | -0.051 |
| MRPS6 (UniProt P82932) | 0.081 | -0.052 | 0.006 | 0.128 | 0.076 | 0.1 | 0.059 | 0.062 | 0.037 | -0.017 | -0.015 | -0.045 | 0.03 | -0.012 | -0.06 | -0.067 | 0.09 | 0.072 | -0.021 | 0.027 |
| NUCKS1 (UniProt Q9H1E3) | -0.036 | 0.065 | -0.014 | 0.044 | -0.061 | 0.017 | -0.061 | -0.076 | -0.004 | 0.008 | -0.061 | -0.012 | -0.028 | 0.016 | 0.033 | 0.014 | -0.073 | 0.001 | -0.043 | -0.083 |
| MITD1 (UniProt Q8WV92) | -0.124 | 0.072 | -0.043 | -0.043 | -0.026 | 0.069 | 0 | -0.093 | -0.047 | 0.042 | -0.16 | -0.266 | 0.077 | 0.147 | 0.117 | 0.057 | 0.049 | -0.016 | 0.079 | -0.365 |
| MTMR14 (UniProt Q8NCE2) | -0.009 | -0.048 | -0.004 | 0.02 | 0.028 | -0.02 | 0.071 | -0.016 | 0.061 | 0.019 | -0.194 | -0.622 (active) | 0.037 | 0.019 | 0.009 | -0.056 | 0.001 | 0.026 | 0.022 | -0.039 |
| NA, A0A096LPI6 | -0.018 | 0.032 | 0.051 | 0.039 | -0.093 | 0.008 | 0.052 | -0.033 | -0.055 | -0.003 | 0.023 | 0.044 | -0.056 | -0.017 | 0.042 | 0.029 | -0.002 | -0.019 | -0.03 | 0.016 |
| NFATC2 (UniProt Q13469) | -0.046 | -0.079 | -0.031 | 0.018 | 0.12 | 0.038 | 0.041 | 0.086 | 0.192 | 0.107 | -0.098 | -0.281 | 0.19 | -0.001 | 0.045 | -0.197 | 0.065 | 0.191 | 0.039 | -0.102 |
